PubChem BioAssay (Tox21)
Inconclusive results are not listed. Calls of active or inactive are those of the source. Unless noted, the call rests on the fitted dose curve; in most records, active means well fitted curve in the direction sought with a large enough effect in the repeat runs; inconclusive means weak or mixed curves; inactive means no such curve, though single readings can be large; an effect the other way counts as inactive or inconclusive.

Experiments:
[1] = qHTS assay to identify small molecule antagonists of the progesterone receptor (PR) signaling pathway - cell viability counter screen (AID 1346798); further: nearly all actives have a fitted effect of over 50% in size; further: potency means the concentration at half of the fitted maximal effect
Summary of the method: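 Following a 4 hr attachment, PR-UAS-bla HEK293T cells in charcoal-stripped FBS medium were exposed to compounds with R5020 for 16 hr; CellTiter-Glo was added and luminescence read after 30 min at room temperature.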

[2] = qHTS assay to identify small molecule antagonists of the TGF-beta/Smad signaling pathway - cell viability counter screen (AID 1346824); further: nearly all actives have a fitted effect of over 50% in size
Summary of the method: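 SBE-bla HEK 293T cells, incubated overnight, then compound plus 0.25 ng/mL TGF-beta1 (stock added) for 5 hr at 37 C. Viability was read in the same wells by CellTiter-Glo luminescence after 30 min at room temperature.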

[3] = qHTS assay to identify small molecule agonists of the TGF-beta/Smad signaling pathway - cell viability counter screen (AID 1346829); further: nearly all actives have a fitted effect of over 45% in size; further: potency means the concentration at half of the fitted maximal effect; on activity change, negative = cytotoxicity: top concentration of the series differs between compounds; on the % scale 0 is the no-effect control and ±100 the full control effect
Summary of the method: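 Cytotoxicity counter screen: CellTiter-Glo luminescence (30 min, room temperature) measured in the SBE-bla HEK 293T reporter wells after 5 hr compound treatment at 37 C and the 2 hr substrate step.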

[4] = qHTS assay to identify small molecule agonists of the TGF-beta/Smad signaling pathway (AID 1346859; active means well fitted activation curve with a large enough effect in the signal ratio in the repeat runs, not every such curve was filed as active; the % refers to the signal ratio; further: series mostly up to about 77 µM; on the % scale 0 is the no-effect control and ±100 the full control effect)
Summary of the method: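 Each well held 4,000 SBE-bla HEK 293T cells incubated overnight before compound addition; 5 hr later the cleavable FRET substrate went on for 2 hr at room temperature, and fluorescence was read at two emissions.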

[5] = target: Thyrotropin-releasing hormone receptor (Homo sapiens) (UniProt P34981); assay: qHTS assay to identify small molecule antagonists of the thyrotropin-releasing hormone receptor (TRHR) signaling pathway (AID 1346877; active means well fitted inhibition curve with a large enough effect in the repeat runs, not every such curve was filed as active; further: series mostly up to about 51 µM; on the % scale 0 is the no-effect control and ±100 the full control effect)
Summary of the method: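 Screening used HEK293 cells engineered with TRHR, with a brief 5 min room-temperature compound exposure preceding addition of TRH to 1 nM. The read-out was kinetic calcium-dye fluorescence, concentration-response from 15 doses in triplicate.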

[6] = target: Thyrotropin-releasing hormone receptor (Homo sapiens) (UniProt P34981); assay: qHTS assay to identify small molecule agonists of the thyrotropin-releasing hormone receptor (TRHR) signaling pathway (AID 1346891; calls by dose curve; further: series mostly up to about 58 µM; on the % scale 0 is the no-effect control and ±100 the full control effect)
Summary of the method: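 Screening of agonists relied on calcium signalling in HEK293 cells expressing human TRHR: dye loading 2 h at 37 °C preceded compound addition and a 3-min fluorescence time course.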

[7] = Caspase-3/7 induction in HepG2 cells by small molecules, qHTS assay (AID 1346978); further: nearly all actives have a fitted effect of over 15% in size; further: potency means the concentration at half of the fitted maximal effect
Summary of the method: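 Wild-type HepG2 cells, 2,000/well, settled 5 hr at 37 C and 5% CO2, then compound-treated for 17 hr; caspase-3/7 activity read by luminescent Caspase-Glo 3/7 after 30 min at room temperature.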

[8] = Caspase-3/7 induction in CHO-K1 cells by small molecules, qHTS cell viability counter screen (AID 1346979); further: potency means the concentration at half of the fitted maximal effect; nearly all actives have a fitted effect of over 35% in size
Summary of the method: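 CellTiter-Fluor viability check, qHTS format: wild-type CHO-K1, 16hr compound treatment, 1hr reagent incubation, fluorescence read.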

[9] = Caspase-3/7 induction in CHO-K1 cells by small molecules, qHTS assay (AID 1346980); further: on the % scale 0 is the no-effect control and ±100 the full control effect; nearly all actives have a fitted effect of over 15% in size
Summary of the method: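 Wild-type CHO-K1 cells exposed to compounds for 17hr at 37 C, 5% CO2. Caspase-3/7 activity then measured by Caspase-Glo 3/7 luminescence after 30min at room temperature.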

[10] = target: Nuclear receptor subfamily 1 group I member 2 (Homo sapiens) (UniProt O75469); assay: Human pregnane X receptor (PXR) small molecule agonists, qHTS assay (AID 1346982); further: nearly all actives have a fitted effect of over 35% in size; further: potency means the concentration at half of the fitted maximal effect
Summary of the method: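 We seeded PXR-Luc HepG2 cells in assay medium containing 5% charcoal-stripped FBS, added compounds 5 hr later, incubated 24 hr, and read luminescence with ONE-Glo reagent.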

[11] = target: Nuclear receptor subfamily 1 group I member 2 (Rattus norvegicus) (UniProt Q9R1A7); assay: Rat pregnane X receptor (rPXR) activation by small molecules, qHTS assay (AID 1346983); details: rPXR luciferase reporter cells, One-Glo luminescence, 24 h; max activation: stronger effect = higher value; further: on the % scale 0 is the no-effect control and ±100 the full control effect; nearly all actives have a fitted effect of over 20% in size
Summary of the method: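 Cell-based rPXR activation assay: rPXR cells, 2,000 per well, rested 5hr at 37 C, then exposed to compounds in DMSO for 24 hr at 37 C. Luciferase activity read by One-Glo luminescence after 30 min at room temperature.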

[12] = target: Nuclear receptor subfamily 1 group I member 2 (Homo sapiens) (UniProt O75469); assay: CYP3A4 induction through human pregnane X receptor (PXR) by small molecules, qHTS assay (AID 1346984); further: on the % scale 0 is the no-effect control and ±100 the full control effect; nearly all actives have a fitted effect of over 40% in size
Summary of the method: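 qHTS, concentration-response format: HepG2 DPX-2 line, PXR/CYP3A4-luc. Exposure 24 h, 37C. Substrate Luciferin-IPA 3uM final, 3 h. Detection One-Glo, 30 min RT.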

[13] = target: Acetylcholinesterase (Homo sapiens) (UniProt P22303); assay: Acetylcholinesterase (AChE) small molecule antagonists: colormetric cell-based qHTS assay (AID 1347395; calls by dose curve; further: on the % scale 0 is the no-effect control and ±100 the full control effect; nearly all actives have a fitted effect of over 30% in size)
Summary of the method: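 AChE inhibition read colorimetrically via DTNB–thiocholine in SH-SY5Y cells. Compound 30 min, substrate 90 min, both 37 C.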

[14] = qHTS assay to identify small molecule agonists of the progesterone receptor (PR) signaling pathway - cell viability counter screen (AID 1346799; calls by dose curve; further: nearly all actives have a fitted effect of over 45% in size; further: potency means the concentration at half of the fitted maximal effect)
Summary of the method: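 Here, 3,000 PR-UAS-bla HEK293T cells per well were treated with compounds for 16 hr after a 6 hr preincubation at 37C and 5% CO2; cell viability is the CellTiter-Glo luminescence signal.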

[15] = Human pregnane X receptor (PXR) small molecule agonists, qHTS cell viability counter screen (AID 1346977); further: nearly all actives have a fitted effect of over 50% in size; further: potency means the concentration at half of the fitted maximal effect
Summary of the method: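 Tox21 qHTS format; PXR-Luc HepG2, 2,000/well, charcoal-stripped FBS 5%. Cpd exposure 24hr. Read: CellTiter-Fluor fluorescence, multiplexed with luciferase.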

[16] = Caspase-3/7 induction in HepG2 cells by small molecules, qHTS cell viability counter screen (AID 1346981); further: nearly all actives have a fitted effect of over 30% in size; further: potency means the concentration at half of the fitted maximal effect
Summary of the method: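 Multiplexed with the caspase-3/7 assay: HepG2 cells, 16 hr compound treatment, CellTiter-Fluor viability detection by fluorescence.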

Chain of Thyrotropin-releasing hormone receptor (Homo sapiens) (P34981 whole entry, looked up): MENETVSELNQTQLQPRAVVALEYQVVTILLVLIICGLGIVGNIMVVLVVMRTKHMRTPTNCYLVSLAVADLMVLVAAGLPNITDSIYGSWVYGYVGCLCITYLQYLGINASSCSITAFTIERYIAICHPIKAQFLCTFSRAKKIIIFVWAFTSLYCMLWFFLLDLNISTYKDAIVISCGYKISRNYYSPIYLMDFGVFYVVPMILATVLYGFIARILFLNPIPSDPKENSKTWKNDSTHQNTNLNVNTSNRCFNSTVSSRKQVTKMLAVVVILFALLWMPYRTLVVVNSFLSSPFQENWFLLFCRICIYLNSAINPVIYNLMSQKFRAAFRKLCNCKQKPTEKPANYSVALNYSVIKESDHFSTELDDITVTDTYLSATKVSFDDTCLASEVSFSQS
Chain of Nuclear receptor subfamily 1 group I member 2 (Homo sapiens) (O75469 whole entry, looked up): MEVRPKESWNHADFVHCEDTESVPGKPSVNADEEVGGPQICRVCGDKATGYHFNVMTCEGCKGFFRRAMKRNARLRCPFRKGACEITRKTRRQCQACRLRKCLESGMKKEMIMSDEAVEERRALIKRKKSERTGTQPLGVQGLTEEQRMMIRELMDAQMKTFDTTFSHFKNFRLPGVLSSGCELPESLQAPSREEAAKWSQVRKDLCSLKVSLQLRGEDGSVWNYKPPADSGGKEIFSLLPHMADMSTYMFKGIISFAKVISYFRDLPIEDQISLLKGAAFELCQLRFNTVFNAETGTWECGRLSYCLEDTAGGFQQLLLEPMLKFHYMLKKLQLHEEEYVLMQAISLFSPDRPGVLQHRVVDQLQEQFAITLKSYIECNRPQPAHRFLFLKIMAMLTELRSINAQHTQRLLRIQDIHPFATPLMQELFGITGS
Chain of Acetylcholinesterase (Homo sapiens) (P22303 whole entry, looked up): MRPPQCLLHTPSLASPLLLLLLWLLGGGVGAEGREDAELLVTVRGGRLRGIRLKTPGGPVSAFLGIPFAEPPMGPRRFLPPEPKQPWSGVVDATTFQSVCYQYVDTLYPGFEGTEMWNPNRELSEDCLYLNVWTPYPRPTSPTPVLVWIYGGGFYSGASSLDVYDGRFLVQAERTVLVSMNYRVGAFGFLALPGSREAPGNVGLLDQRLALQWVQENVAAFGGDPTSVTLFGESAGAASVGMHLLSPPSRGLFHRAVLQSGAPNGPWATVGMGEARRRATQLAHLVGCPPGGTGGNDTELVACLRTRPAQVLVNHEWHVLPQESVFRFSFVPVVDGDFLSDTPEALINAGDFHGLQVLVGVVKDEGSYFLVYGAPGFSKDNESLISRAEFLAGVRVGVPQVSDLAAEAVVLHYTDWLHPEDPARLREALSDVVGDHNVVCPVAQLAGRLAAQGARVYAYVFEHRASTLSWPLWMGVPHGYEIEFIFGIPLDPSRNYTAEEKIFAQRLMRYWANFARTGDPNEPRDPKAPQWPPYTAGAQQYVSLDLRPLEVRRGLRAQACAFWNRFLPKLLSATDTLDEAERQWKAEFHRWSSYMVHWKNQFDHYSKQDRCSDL
Chain of Nuclear receptor subfamily 1 group I member 2 (Rattus norvegicus) (Q9R1A7 whole entry, looked up): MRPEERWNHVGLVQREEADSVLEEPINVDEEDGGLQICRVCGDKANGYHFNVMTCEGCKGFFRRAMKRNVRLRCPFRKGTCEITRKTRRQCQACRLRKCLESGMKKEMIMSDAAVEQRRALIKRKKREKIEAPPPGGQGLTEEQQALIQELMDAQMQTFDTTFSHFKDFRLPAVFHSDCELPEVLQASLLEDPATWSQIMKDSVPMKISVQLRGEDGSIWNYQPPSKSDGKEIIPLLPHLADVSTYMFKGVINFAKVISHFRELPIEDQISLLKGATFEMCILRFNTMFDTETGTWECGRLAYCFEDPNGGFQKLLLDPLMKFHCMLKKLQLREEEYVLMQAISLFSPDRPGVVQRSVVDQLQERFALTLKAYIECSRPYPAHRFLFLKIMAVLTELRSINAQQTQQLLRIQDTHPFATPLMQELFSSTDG

Clc1ccc(CSC(Cn2ccnc2)c2ccc(Cl)cc2Cl)cc1 (centres undefined)
active: Potency [1] 6.68 µM | Potency [8] 18.8 µM | Potency [10] 9.44 µM
inactive: Potency [2] | Potency [3] | outcome [4] | Potency [5] | Potency [6] | Potency [7] | Potency [9] | max activation [11] 11.4% | Potency [12] | Potency [13]

O=[N+]([O-])O.O=[N+]([O-])O.[Cd]
active: Potency [1] 3.06 µM | Potency [14] 4.86 µM | Potency [15] 5.45 µM | Potency [8] 1.72 µM
inactive: outcome [2] | Potency [7] | Potency [9]

C=CCC1=C(C)C(OC(=O)C2C(C=C(C)C)C2(C)C)CC1=O (centres undefined)
active: Potency [8] 55.3 µM | Potency [10] 10.3 µM
inactive: Potency [3] | outcome [4] | Potency [5] | Potency [7] | Potency [9] | Potency [13]

CCCOCC(=Nc1ccc(Cl)cc1C(F)(F)F)n1ccnc1
active: Potency [15] 61.1 µM | Potency [8] 48.5 µM | Potency [10] 24.3 µM
inactive: Potency [2] | Potency [3] | outcome [4] | Potency [5] | Potency [6] | Potency [9] | Potency [13]

N#Cc1c(-c2ccc(Cl)cc2)[nH]c(C(F)(F)F)c1Br
active: Potency [1] 4.33 µM | Potency [14] 6.86 µM | Potency [15] 0.77 µM | Potency [8] 1.54 µM | Potency [16] 27.3 µM | Potency [10] 2.17 µM
inactive: Potency [3] | Potency [5] | Potency [6] | Potency [7] | Potency [9] | Potency [13]

Oc1ccc(C(=C(Cl)Cl)c2ccc(O)cc2)cc1
active: Potency [8] 61 µM | Potency [10] 61 µM
inactive: Potency [2] | Potency [3] | outcome [4] | Potency [7] | Potency [9] | Potency [13]

CC1CCC(C(C)C)C(OC(=O)c2ccccc2N)C1 (centres undefined)
active: Potency [1] 60.3 µM | Potency [14] 53.7 µM | Potency [10] 19.1 µM
inactive: outcome [4] | Potency [5] | Potency [6] | max activation [11] 13.1% | Potency [12] | Potency [13]

O=C(CCl)C(Cl)Cl
active: Potency [1] 43.7 µM | Potency [14] 27.6 µM | Potency [15] 15.5 µM | Potency [8] 6.17 µM | Potency [16] 21.9 µM | Potency [10] 9.78 µM
inactive: Potency [2] | Potency [3] | outcome [4] | Potency [5] | Potency [6] | Potency [7] | Potency [9]

Oc1ccc(C2(c3ccc(O)cc3)c3ccccc3-c3ccccc32)cc1
inactive: Potency [2] | outcome [4] | Potency [5] | Potency [6] | Potency [9]
active: Potency [1] 48.6 µM | Potency [8] 68.6 µM

CCCN(CCC)c1c([N+](=O)[O-])cc(S(N)(=O)=O)cc1[N+](=O)[O-]
active: Potency [3] 58.6 µM | Potency [7] 57.2 µM | Potency [8] 50.1 µM | Potency [16] 57.7 µM | Potency [10] 3.67 µM

C[CH2][Hg][N]1C(=O)C2C(C1=O)C1(Cl)C(Cl)=C(Cl)C2(Cl)C1(Cl)Cl (centres undefined)
active: Potency [1] 14.6 µM | Potency [8] 11.6 µM
inactive: activity change, negative = cytotoxicity [3] 0.501% [at 15.8 µM] | caspase activation [7] -9.39% [at 19 µM] | caspase-3/7 activation [9] -6.08% [at 19 µM] | activation [10] -20.9% [at 19 µM] | activity, negative = inhibition [13] 0.291% [at 23.6 µM]

c1ccc2cc3c(cc2c1)-c1cccc2cccc-3c12
inactive: Potency [1] | Potency [14] | Potency [2] | Potency [3] | Potency [15] | Potency [9] | Potency [16] | Potency [13]
active: Potency [7] 7.59 µM | Potency [10] 2.4 µM
